High-throughput results: PubChem, National Center for Advancing Translational Sciences (NCATS)
Sampled rows, rich in hits. Any-hit rate of the full collection: about 6.9%.
PLK1 PBD inh = qHTS for Inhibitors of PLK1-PDB (polo-like kinase 1 - polo-box domain): Primary Screen. Serine/threonine-protein kinase PLK1 (Homo sapiens), P53350. Plk1 PBD binding of FITC phosphopeptide, fluorescence polarization. Potency, µM, without a hit: max response, negative = inhibition, most hits filed as inhibitors. actives 2.8% (n = 360,000); also: series mostly up to about 57 µM; % is scaled to controls: 0 for no effect and ±100 for the full control effect; nearly all actives have a fitted effect of over 65% in size
VDR inh = Inhibitors of the vitamin D receptor (VDR): qHTS; Vitamin D3 receptor (Homo sapiens), P11473; Potency, µM, for the others: max response, negative = inhibition, most hits filed as inhibitors; actives 0.93% (n = 400,000); VDR-SRC2-3 peptide fluorescence polarization, 2 h; also: % is scaled to controls: 0 for no effect and ±100 for the full control effect
Target sequence (P11473 whole entry, looked up): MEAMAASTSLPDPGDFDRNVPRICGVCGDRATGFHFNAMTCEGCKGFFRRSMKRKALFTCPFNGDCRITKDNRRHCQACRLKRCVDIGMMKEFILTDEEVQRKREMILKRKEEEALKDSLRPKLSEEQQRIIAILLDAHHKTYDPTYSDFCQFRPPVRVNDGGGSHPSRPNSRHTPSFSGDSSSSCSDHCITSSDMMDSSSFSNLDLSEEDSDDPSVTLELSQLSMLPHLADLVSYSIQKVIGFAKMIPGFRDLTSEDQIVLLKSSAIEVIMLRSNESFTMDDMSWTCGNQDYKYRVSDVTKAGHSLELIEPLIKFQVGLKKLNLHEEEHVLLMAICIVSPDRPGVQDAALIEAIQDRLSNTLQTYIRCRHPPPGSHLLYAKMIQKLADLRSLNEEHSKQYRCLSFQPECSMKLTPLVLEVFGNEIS
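Fluorescence polarization assay measuring small-molecule disruption of VDR binding to the coregulator peptide SRC2-3. Compounds were pin-transferred (23 nl) into the reagent mix and incubated 2 h at room temperature before reading.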
HP1b binding inh = HTS for Inhibitors of HP1-beta Chromodomain Interactions with Methylated Histone Tails; Chromobox protein homolog 1 (Homo sapiens), P83916; AlphaScreen HP1-beta / biotin-H3K9me3 peptide binding; Potency, µM (top dose mostly 114 µM), inactives show at the top dose activity change, negative = inhibition, usual class: inhibitors; actives 0.56% (n = 390,000); AID 540317, 2011; also: nearly all actives have a fitted effect of over 70% in size
Target sequence (P83916 whole entry, looked up): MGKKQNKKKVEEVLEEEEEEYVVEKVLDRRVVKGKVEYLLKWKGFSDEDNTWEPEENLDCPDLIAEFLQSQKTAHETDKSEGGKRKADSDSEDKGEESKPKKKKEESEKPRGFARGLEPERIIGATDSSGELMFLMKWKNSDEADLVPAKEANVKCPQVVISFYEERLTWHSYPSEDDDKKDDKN
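Compound inhibition of the preformed complex between 50 nM HP1-beta and 50 nM biotinylated H3K9me3 peptide was read by AlphaScreen. Buffer was PBS pH 7.4 with 0.01% Tween-20. Incubations ran 30 min at room temperature, with 10 ug/mL donor/acceptor beads.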
JMJD2A Tudor inh = qHTS Assay for Inhibitors of JMJD2A-Tudor Domain; AlphaScreen JMJD2A-Tudor / H3K4me3 peptide binding; actives 4.4% (n = 390,000); Potency, µM (doses to about 114 µM), for the others: at the highest dose activity change, negative = inhibition, actives largely listed as inhibitors; Lysine-specific demethylase 4A (Homo sapiens), O75164; also: % is scaled to controls: 0 for no effect and ±100 for the full control effect; nearly all actives have a fitted effect of over 50% in size
BAZ2B inh = qHTS Assay for Inhibitors of BAZ2B. Potency, µM (highest dose often 114 µM), for the others: top-dose activity change, negative = inhibition, hits mostly inhibitors. AlphaScreen BAZ2B-H3K14Ac peptide displacement. actives 4.4% (n = 360,000). Bromodomain adjacent to zinc finger domain protein 2B (Homo sapiens), Q9UIF8; also: % is scaled to controls: 0 for no effect and ±100 for the full control effect; nearly all actives have a fitted effect of over 60% in size
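AlphaScreen displacement of biotin-H3(5-23)K14Ac peptide (50 nM final) from BAZ2B (50 nM final) in PBS pH 7.4, 0.01% Tween-20; complex preformed 30 min RT, then compounds (top 110 uM) 30 min RT, beads 20 min dark.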
L3MBTL1 block = qHTS Assay for the Inhibitors of L3MBTL1; AlphaScreen L3MBTL1–H3K9me1 peptide binding; AID 485360, 2010; actives 0.66% (n = 230,000); Potency, µM (doses to about 57.1 µM), for inactives: at the top dose activity, negative = inhibition, actives largely listed as inhibitors; also: % is scaled to controls: 0 for no effect and ±100 for the full control effect; nearly all actives have a fitted effect of over 60% in size
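AlphaScreen assay: L3MBTL1 (50 nM final) was preincubated 30 min at room temperature with biotinylated H3(1-15)K9me1 peptide (75 nM final), then 30 min with library compounds; streptavidin donor and nickel chelate acceptor beads (10 ug/mL final) added, 30 min dark.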
* marks the source's active call; other numbers are inactive results; [ ] = remark or other dose. Calls follow the shape of the dose curve; as a rule, active = well fitted curve in the direction sought with a large enough effect; inconclusive = small, poorly fitted or top-dose-only effect, or another doubt; inactive = no such curve, though single readings can be large; an effect the other way counts as inactive or inconclusive. Potency is read from the fitted curve at half-maximal effect.

How did COc1ccc(NC(=O)Nc2ccc(Cc3ccncc3)cc2)c(OC)c1 do in these assays?
PLK1 PBD inh: -4%; VDR inh: -9%; HP1b binding inh: inconclusive; JMJD2A Tudor inh: inconclusive; BAZ2B inh: 50µM*; L3MBTL1 block: -8%

What do the screens show for `CCn1c(SCC(=O)N2CCCc3ccccc32)nc2cccnc21`?
PLK1 PBD inh: -7%; VDR inh: 8%; HP1b binding inh: 25%; JMJD2A Tudor inh: -6%[11.4 µM]; BAZ2B inh: 0%; L3MBTL1 block: -5%[11.4 µM]

What do the screens show for `Cn1c(=O)n(C)c2cc([N+](=O)[O-])c(N3CCN(S(=O)(=O)c4ccccc4)CC3)cc21`?
PLK1 PBD inh: -5%; VDR inh: 0%; HP1b binding inh: -13%; JMJD2A Tudor inh: inconclusive; BAZ2B inh: inconclusive; L3MBTL1 block: -6%

What do the screens show for `O=c1c(C(c2ccc(Br)cc2)c2c(O)nc3n(c2=O)CCS3)c(O)nc2n1CCS2`?
PLK1 PBD inh: 15µM*; VDR inh: inconclusive; HP1b binding inh: 39%; JMJD2A Tudor inh: -16%; BAZ2B inh: -16%; L3MBTL1 block: 5%

How did COc1cc(C(=O)N2CCN(c3ccccc3OC)CC2)c([N+](=O)[O-])cc1OC do in these assays?
PLK1 PBD inh: -11%; VDR inh: 2%; HP1b binding inh: 9%; JMJD2A Tudor inh: -18%; BAZ2B inh: 0%; L3MBTL1 block: 0%

What do the screens show for `COc1ccc2c(c1)CCCC2NS(=O)(=O)OCC(Cl)(Cl)Cl` (stereo unspecified)?
PLK1 PBD inh: -9%; VDR inh: -7%; HP1b binding inh: 134%; JMJD2A Tudor inh: 31%; BAZ2B inh: 18%; L3MBTL1 block: 11%

How did S=C(NCc1cccs1)NCC1CCCO1 (stereo unspecified) do in these assays?
PLK1 PBD inh: -5%; VDR inh: -1%; HP1b binding inh: 23%; JMJD2A Tudor inh: -10%; BAZ2B inh: -37%; L3MBTL1 block: -13%

How did Cc1ccc(CNC(=O)CN2C(=O)CSc3ccc(S(=O)(=O)N(C)C)cc32)cc1 do in these assays?
VDR inh: 5%; HP1b binding inh: 11%; JMJD2A Tudor inh: -7%; BAZ2B inh: -6%

How did CCOC(=O)CCCCC(=O)c1[nH]c(=O)[nH]c1CSc1nc(-c2ccccc2)c(C#N)c(=O)[nH]1 do in these assays?
PLK1 PBD inh: -15%; VDR inh: 3%; HP1b binding inh: 20%; JMJD2A Tudor inh: inconclusive; BAZ2B inh: 35µM*; L3MBTL1 block: -28%

What do the screens show for `COc1ccc(/C=C2\CC/C(=C\c3ccc(OC)c(OC)c3)C2=O)cc1OC`?
PLK1 PBD inh: -11%; VDR inh: inconclusive; HP1b binding inh: -22%; JMJD2A Tudor inh: inconclusive; BAZ2B inh: 20µM*; L3MBTL1 block: -11%

What do the screens show for `Cc1cc(C)c(S(=O)(=O)NCC(c2ccc(N(C)C)cc2)N2CCc3ccccc32)c(C)c1` (stereo unspecified)?
VDR inh: -8%; HP1b binding inh: inconclusive; JMJD2A Tudor inh: 13µM*; BAZ2B inh: 3.2µM*

What do the screens show for `COc1ccc(N2CCN(CC(O)COc3ccc(C)c(C)c3)CC2)cc1` (stereo unspecified)?
PLK1 PBD inh: 1%; VDR inh: 7%; HP1b binding inh: inconclusive; JMJD2A Tudor inh: 56µM*; BAZ2B inh: 45µM*

What do the screens show for `Cc1ccc(-c2nc(NC(=O)CSc3ncn[nH]3)ns2)cc1`?
PLK1 PBD inh: 7.5µM*; VDR inh: 14µM*; HP1b binding inh: -3%; JMJD2A Tudor inh: -29%[11.4 µM]; BAZ2B inh: -7%

What do the screens show for `c1ccc(-c2noc(CN3CCN(c4cnccn4)CC3)n2)cc1`?
PLK1 PBD inh: 13µM*; VDR inh: -10%; HP1b binding inh: inconclusive; JMJD2A Tudor inh: inconclusive; BAZ2B inh: -25%; L3MBTL1 block: -4%

What do the screens show for `CCn1c(CCNC(=O)c2cccs2)nnc1SCC(=O)Nc1nc(-c2ccccc2)cs1`?
PLK1 PBD inh: -5%; VDR inh: 20%; HP1b binding inh: 6%; JMJD2A Tudor inh: -27%; BAZ2B inh: -7%; L3MBTL1 block: -4%

What do the screens show for `Cc1ccc(C(=O)CC(C(=O)O)c2cn(CCC#N)c3ccccc23)cc1` (stereo unspecified)?
PLK1 PBD inh: 27µM*; VDR inh: -23%; HP1b binding inh: inconclusive; JMJD2A Tudor inh: 50µM*; BAZ2B inh: 3%; L3MBTL1 block: 2%

How did O=C(CC(=O)NCc1ccc(Cl)cc1)NCc1ccc(Cl)cc1 do in these assays?
PLK1 PBD inh: 3%; VDR inh: -4%; HP1b binding inh: 24%; JMJD2A Tudor inh: -10%; BAZ2B inh: 4%

How did CCOC(=O)C(C#N)=C1CCC=C(C)C1 do in these assays?
PLK1 PBD inh: 7%

Results for CN(C)/C=N/c1nc2nccc(-c3cccc(Cl)c3)n2n1 ?
PLK1 PBD inh: 27µM*; VDR inh: -25%; HP1b binding inh: 8%; JMJD2A Tudor inh: -30%[57.1 µM]; BAZ2B inh: 0%; L3MBTL1 block: 7%

What do the screens show for `NNCCc1ccccc1`?
PLK1 PBD inh: -10%; VDR inh: 1%; HP1b binding inh: 20%; JMJD2A Tudor inh: 79µM*; BAZ2B inh: -17%; L3MBTL1 block: 5%

What do the screens show for `CCOc1ccc(Br)cc1CNCCSc1nnnn1-c1ccccc1`?
VDR inh: 25%; HP1b binding inh: 91%; JMJD2A Tudor inh: -1%; BAZ2B inh: 6%

Results for O=C(O)c1cc(NCc2ccc3c(c2)OCO3)ccc1N1CCOCC1 ?
PLK1 PBD inh: -12%; VDR inh: 9%; HP1b binding inh: -2%; JMJD2A Tudor inh: 7%; BAZ2B inh: 2%; L3MBTL1 block: -6%

How did Cc1cccc(N=Cc2cc3c(cc2[N+](=O)[O-])OCO3)c1 do in these assays?
PLK1 PBD inh: -14%; VDR inh: -2%; HP1b binding inh: inconclusive; JMJD2A Tudor inh: -26%; BAZ2B inh: inconclusive; L3MBTL1 block: -1%

How did Oc1cccc(/C=N/n2c(C3CCCCC3)n[nH]c2=S)c1 do in these assays?
PLK1 PBD inh: inconclusive; VDR inh: -2%; HP1b binding inh: -20%; JMJD2A Tudor inh: 32µM*; BAZ2B inh: -24%
